Results published in PubChem BioAssay AID743398 (Broad Institute, 2014).
The whole screen tested about 300,000 compounds, of which about 3,600 (1.2%) were called active. This is one part of a sample in which actives are shown more often than they occur. Rule as the data show it: active = activation above about 30% (passing the limit was not always enough); inconclusive = no clear call, values can overlap the other calls.

Assay: activation of beta-catenin signaling reporter – cell-based, plate reader, single point, primary screen (AID 743398);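 also: 0% = neutral control wells and 100% = positive control wells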
Details: Wnt/beta-catenin reporter cell assay, activator, at 9.35 µM, active compounds read high

activation, active:
Cc1nc(NC(=O)c2ccc3c(c2)OCCO3)ccc1Br 48.4%
Cc1c(C(=O)N2CCCc3ccccc32)sc2nc(-c3ccccc3)cn12 51.4%
O=C(c1ccc(F)cc1)n1c(=S)nc2ccccn21 55.5%
Cc1ccc(C(=O)CSc2ccccc2C(=O)O)cc1 31.9%
C=CCc1c(C)nc2cc(-c3ccccc3)[nH]n2c1=O 45.5%
CCN(CC)CCOc1ccc2c(c1)C(=NNC(=O)c1ccccn1)c1cc(OCCN(CC)CC)ccc1-2 54.2%
COc1ccc2c(c1)O/C(=C\c1ccccc1O)C2=O 39.8%
Cn1c(-c2ccc(F)cc2)cc2onc(-c3ccccc3Cl)c2c1=O 53.3%
CC(=O)Nc1ccc(C(=O)/C=C/c2ccc[nH]2)cc1 42.8%
COc1ccc(CN2C(=O)C(C)S/C2=N/N=C/c2ccco2)cc1 (stereo not given) 39.6%
Cc1ccn(-c2cccc(-n3ccc(C)n3)n2)n1 57.6%
C=CCc1cccc2cc(C(=O)Nc3ccc(NC(C)=O)cc3)c(=O)oc12 39.5%
O=C(Cc1ccc(Cl)cc1)c1ccccc1 39.9%
Cc1ccnc(NC(=O)CCNS(=O)(=O)c2ccc(C)c(C)c2)c1 35.8%
O=C(Nc1nc2ccc([N+](=O)[O-])cc2s1)c1ccncc1 34.4%
CCOC(=O)c1cccc(NC(=O)c2ccc(F)cc2F)c1 46.1%
O=[N+]([O-])c1ccccc1N/N=C1\CCc2ccccc21 47.7%
COc1ccc(C2=NN(C(=O)c3ccccc3C(=O)O)C(c3ccccc3O)C2)cc1 (stereo not given) 42.7%
CC(=O)Nc1ccc(-c2nc3ccccc3o2)cc1 62%

activation, inactive:
N#Cc1cccc(C(=O)NCC2CCN(C(=O)C(=O)c3cc4ccccc4o3)CC2)c1 -4.03%
COc1cccc(C(O)c2ncc(-c3ccc4ccccc4c3)[nH]2)c1 (stereo not given) 0.0285%
Cn1c(NC(=O)c2ccccc2)nc2ccccc21 19.2%
C=CCN1C(=O)C(Cc2cccc(Cl)c2)S/C1=N/N=C/c1ccco1 (stereo not given) -5.07%
O=C(NCc1ccccc1)[C@@H]1CCCN1C(=O)[C@H]1CCCN1C(=O)c1cccc(Cl)c1 3.03%
CCNC(=O)C1(C)CCCN1C(=O)c1ccc(N(C)C)cc1 (stereo not given) -4.12%
O=C(NCC(=O)N(CC1CCCO1)C(C(=O)NC1CCCCC1)c1ccccc1)c1ccco1 (stereo not given) -4.62%
COc1ccccc1C(=O)N1O[C@]23C=C[C@]14C[C@@H](O)CC[C@]4(C)C2CC[C@]1(C)[C@@H]([C@H](C)/C=C/[C@H](C)C(C)C)CC[C@H]13 (stereo not given in full) -2.64%
CC1=C(C(=O)N2CCOCC2)CC(CC(=O)NCC2CCCCC2)C(=O)N1Cc1ccc(F)cc1 (stereo not given) -1.2%
COc1ccccc1N1CCN(C(=O)Cn2nnc(-c3cccs3)n2)CC1 -9.59%
O=C(CSc1nc2cccc(F)c2c(=O)n1-c1ccccc1)Nc1ccc2c(c1)CCC2 -0.606%
CSc1ccc(CN2CCC2(C)C(=O)NCc2ccccc2Br)cc1 (stereo not given) -0.564%
Cn1c(S(=O)(=O)O)nc2ccccc21 -1.9%
COCC1CCCCN1C(=O)c1cc(COc2ccc(C)c(C)c2)on1 (stereo not given) 28.7%
Cc1ccc(S(=O)(=O)NCCC(=O)Nc2ccc(C)c(Cl)c2)cc1C -1.93%
Cc1cc(NC(=O)COc2ccccc2C#N)no1 19%
O=C(CSc1cccc[n+]1[O-])c1ccc(-c2ccccc2)cc1 10.1%
CCOc1ccc2nc(N3CCCN(C(=O)Nc4ccccc4C)CC3)c(C#N)cc2c1 -1.99%
CC1C(C)N(C(=O)CCl)c2ccccc2N1C(=O)CCl (stereo not given) -5.8%
COc1cccc(CNc2nc(NCc3cccs3)nc3ccsc23)c1 -1.69%
Cc1ccn(CCC(=O)N2c3ccccc3CC2C)n1 (stereo not given) -0.727%
Cc1ccc(-c2cnc(C(O)c3cc(Cl)cc(Cl)c3)[nH]2)cc1 (stereo not given) -5.54%
COc1ccccc1N(C(=O)Cn1nnc2ccccc21)C(C(=O)NCc1ccco1)c1ccc(C)o1 (stereo not given) -2.2%
COc1ccc(C(=O)NCc2ccc(Cl)cc2)cc1S(=O)(=O)N1CCCC1 -0.0405%
COC(=O)c1ccc(OC(=O)c2cnccn2)cc1 -1.23%
CCN1CCCC1CNC(=O)c1ccc2c(c1)NC(=O)/C(=C\c1ccccc1F)S2 (stereo not given) -0.637%
O=C(N/N=C/c1ccc(O)cc1)/C(=C/c1ccc([N+](=O)[O-])cc1)NC(=O)c1ccccc1 0.356%
CCOC(=O)Cn1c2c(n(-c3ccc(F)cc3)c1=O)C=C(c1ccccc1)[C@@H](C)C(C(=O)N(C)C1CCCCC1)=C2 -5.16%
C[C@H](CO)N1C[C@H](C)[C@@H](CN(C)C(=O)Nc2ccccc2F)OCc2cn(nn2)CCCC1=O -2.87%
Cn1nc(N)c2ncc(C(Cl)(Cl)Cl)nc21 -2.14%
CCOC(=O)c1cccc(NC(=O)CN2C(=O)C3CC=CCC3C2=O)c1 (stereo not given) 0.82%
COc1ccc2oc(-c3cccc(NC(=O)CSc4ccc(Cl)cc4)c3)nc2c1 22.7%
COc1cc2ccccc2cc1C(=O)Nc1ccc(NC(=O)c2cccs2)cc1 -6.22%
COc1cccc(CNC(=O)[C@H]2CCCN2C(=O)[C@H]2CCCN2C(=O)c2cc(F)cc(F)c2)c1 -1.85%
C=CC[C@]12C[C@@]3(O[C@H](c4ccc(C(F)(F)F)cc4)N=C3C[C@H](c3ccc(OC)cc3)[C@H]1C)N(C1CCN(Cc3ccccc3)CC1)C2=O -5.8%
CCOC(=O)c1cc2c(nc1NC(=S)Nc1ccccc1)CC(C)(CC)OC2 (stereo not given) 9.37%
Cc1[nH]c2ccccc2c1CC(=O)Nc1ccc(Nc2cccnc2)c(-c2cccc(Cl)c2)c1 -2.14%
O=C(NC1CCCCCCC1)c1cccs1 9.38%
COC(=O)C(C(=O)OC)c1ccccc1NS(=O)(=O)c1cccc2ccccc12 -4.59%
Cc1cccc(OCC(=O)NCCCNC(=O)c2ccccn2)c1 -0.523%
Cc1sc2ncnc(N3CCC(C(=O)NNC(=O)c4ccc(F)cc4)CC3)c2c1C 3.2%
Cc1cc2c(cc1C)N1C(=O)c3cc4ccccc4cc3NC(=O)C1C(=O)N2 (stereo not given) -1.58%
Clc1cccc2c1C1CC2CCN1Cc1ccccc1 (stereo not given) -2.22%
COc1ccc(OC)c(C(O)c2nc3ccccc3n2C)c1 (stereo not given) -0.171%
COC(=O)C1=C(C)N(Cc2ccc(C(F)(F)F)cc2)C(=NCc2ccccc2)NC1c1ccccc1C(F)(F)F (stereo not given) -11.5%
Cc1[nH]n(C)c(=O)c1C(=O)c1c(-c2c(Cl)cccc2Cl)noc1C 4.17%
COc1ccc(-c2ccc3c(n2)CCCN3S(=O)(=O)c2ccc(C)cc2)cc1 -3.98%
Cc1cccc(-c2cnc(C(O)c3ccc4ccccc4c3)[nH]2)c1 (stereo not given) -0.607%
COc1ccc(C(=O)Nc2ccccc2C(=O)N/N=C/c2ccc(O)c(OC)c2)cc1 -6.14%
CC(=O)c1ccc(S(=O)(=O)NCC2CCN(C(=O)C(=O)c3cccs3)CC2)cc1 -0.884%
Nc1nc2c(ncn2[C@@H]2O[C@H](C(=O)N[C@@H](Cc3ccccc3)C(=O)NCc3ccccc3)[C@@H](O)[C@H]2O)c(=O)[nH]1 1.27%
CC1CCCN(c2cccc3c2S(=O)(=O)N(Cc2ccc(F)cc2)[C@@H](C)[C@H](c2ccccc2)O3)C1 (stereo not given in full) -2.02%
C=CCOc1ccc(/C=C2/C(=O)ON=C2C)cc1OCC -0.78%
COC(=O)[C@@]12C[C@@H](CC(=O)NCCCCc3ccccc3)C(=O)N(Cc3ccccc3)C1=CCC(C)(C)C2 -3.6%
O=[N+]([O-])c1cc(Br)c(O)c(/C=N/Nc2nc3ccccc3s2)c1 8.44%
COc1cc(NC(=O)C2=C(C)OCCS2)c(Cl)cc1C(=O)NCCCN1CCCC(C)C1 (stereo not given) 2.04%
CCCCCCCCN1C(=O)[C@@H](CC(=O)NCc2ccccc2)C[C@@]2(C(=O)OC)C1=C[C@H](C(C)(C)C)O[C@@H]2C -15%
COc1cccc(CNC(=O)[C@H]2CCCN2C(=O)[C@H]2CCCN2C(=O)C2CCCCC2)c1 0.974%
Cc1nn(CC(=O)Nc2ccc(F)cc2)c(=O)c2ccccc12 -0.309%
CN(C)S(=O)(=O)c1cc(C(=O)Nc2ccn(C)n2)c(Cl)cc1Cl 1.22%
CC(=O)C1=C(C)N(Cc2ccc(Cl)cc2)C(=S)NC1c1ccc(F)cc1 (stereo not given) -10%
Cc1ccc(NC(=O)Nc2nnc(-c3ccncc3)s2)cc1 0.919%
COC(=O)c1c(-c2ccc(OC)cc2)c2c(c3c4cc(OC)ccc4n(S(=O)(=O)c4ccc(F)cc4)c13)C(=O)N(C)C2 -8.37%
COc1ccc(OCc2cc(C(=O)NCC3(C)COC3)no2)c(Cl)c1 7.69%
CNC(=O)c1ccc(CN(C)C(=O)c2cc(C3CC3)nc3c2cnn3C(C)C)cc1 7.06%
CCCC(=O)N=c1sc2cccc(F)c2n1C 5.33%
COc1ccc(Nc2nnc(C)c3ccccc23)cc1 1.79%
CCOC(=O)N1CCN(C(=O)C[C@H]2C[C@@]3(C(=O)OC)C(=C[C@H](C4CCCC4)O[C@@H]3C)N(Cc3ccccc3)C2=O)CC1 -4.54%
CCOc1cc(/C=C2\C(=N)N3N=C(C)SC3=NC2=O)ccc1OCCOc1ccccc1 0.097%
CC(C)NC(=O)N1Cc2cc(C(=O)NCC(F)(F)F)nc(-c3cccc(-c4cc5ccccc5o4)c3)c2[C@@H]1CCO -2.74%
CCc1nc2c(OCCOc3ccccc3)cccn2c1N(C=O)Cc1ccc(OC)cc1 -2.79%
